“And” between values parts separate entries of the source, which are not always exact repeats. Equal values may be shown once. Records with an inconclusive call do not appear. Entries that show only a call come without a potency. Some structures have more than one record in an assay (separate samples or runs), and their calls can disagree. The source made the active and inactive calls. Calls follow the shape of the dose curve; as a rule, active = well fitted activation curve with a large enough effect in the repeat runs; inconclusive = weak or mixed curves; inactive = no such curve, though single readings can be large or run the other way.

Sequence of Nuclear receptor subfamily 1 group I member 2 (Rattus norvegicus) (Q9R1A7 whole entry, looked up): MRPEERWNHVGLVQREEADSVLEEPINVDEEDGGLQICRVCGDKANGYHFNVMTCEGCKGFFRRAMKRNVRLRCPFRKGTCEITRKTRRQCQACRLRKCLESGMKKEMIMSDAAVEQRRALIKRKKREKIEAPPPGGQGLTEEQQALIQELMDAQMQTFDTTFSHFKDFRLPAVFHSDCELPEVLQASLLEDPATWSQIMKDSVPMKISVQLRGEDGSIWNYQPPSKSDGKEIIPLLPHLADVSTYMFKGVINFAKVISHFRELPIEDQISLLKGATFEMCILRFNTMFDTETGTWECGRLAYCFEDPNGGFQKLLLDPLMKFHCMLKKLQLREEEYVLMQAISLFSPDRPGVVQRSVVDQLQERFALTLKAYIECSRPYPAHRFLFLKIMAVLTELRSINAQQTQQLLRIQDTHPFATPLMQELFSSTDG

The target in one assay is Nuclear receptor subfamily 1 group I member 2 (Homo sapiens) (UniProt O75469). As to the kind of experiment: Human pregnane X receptor (PXR) small molecule agonists, qHTS assay (AID 1346982). Also: nearly all actives have a fitted effect of over 35% in size. Also: potency is read from the fitted curve at half-maximal effect. To be noted: PXR-Luc HepG2, CYP3A4 luciferase reporter, 24 h; series mostly up to 92.4 µM. The method, boiled down: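 Reporter HepG2 cells expressing PXR-Luc are cultured in charcoal-stripped FBS (5%), treated with compounds for 24 hr at 37 C, and assayed by ONE-Glo luminescence after 30 min at room temperature.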
Sequence of Nuclear receptor subfamily 1 group I member 2 (Homo sapiens) (O75469 whole entry, looked up): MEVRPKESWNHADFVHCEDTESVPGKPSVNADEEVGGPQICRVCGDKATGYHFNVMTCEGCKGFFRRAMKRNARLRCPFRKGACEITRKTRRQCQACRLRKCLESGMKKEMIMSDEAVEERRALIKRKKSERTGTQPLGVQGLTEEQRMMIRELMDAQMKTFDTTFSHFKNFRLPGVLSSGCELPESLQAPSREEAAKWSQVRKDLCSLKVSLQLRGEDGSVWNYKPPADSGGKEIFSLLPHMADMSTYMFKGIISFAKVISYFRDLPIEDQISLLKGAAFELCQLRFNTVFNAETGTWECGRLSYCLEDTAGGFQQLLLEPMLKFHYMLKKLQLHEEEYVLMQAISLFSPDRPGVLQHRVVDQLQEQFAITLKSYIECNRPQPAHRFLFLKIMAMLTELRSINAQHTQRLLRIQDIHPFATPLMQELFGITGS
For the compound `CC[C@H](C)C(=O)O[C@H]1C[C@@H](C)C=C2C=C[C@H](C)[C@H](CC[C@@H]3C[C@@H](O)CC(=O)O3)[C@H]21`, the Potency was 24.7 µM (active) and inactive. For `C=CCOC(=O)c1ccccc1C(=O)OCC=C`, the Potency entry is “inactive”. Consider `O=S(=O)(O)c1ccc2ccccc2c1`, for which the Potency result was “inactive”. The same measure, in the same setting: the same measure for `CC(=O)OCC(=O)[C@@]12N=C(C)O[C@@H]1C[C@H]1[C@@H]3CCC4=CC(=O)C=C[C@]4(C)[C@H]3[C@@H](O)C[C@@]12C`: 17.2 µM (active); for `CC1=CCC2CC1C2(C)C` (stereo not drawn): “inactive”. On the same count and under the same terms, the same measure for `C=CCNC(N)=S`: “inactive”; for `Cc1cnc(C(=O)NCCc2ccc(S(=O)(=O)NC(=O)NC3CCCCC3)cc2)cn1`: “inactive”; for `C=C(C)C(=O)Nc1ccc(Cl)c(Cl)c1`: 61.8 µM (active) and 54.3 µM (active). Same read-out and setting: under `C=C(C)C(=O)O[C@H]1C[C@@H]2CC[C@@]1(C)C2(C)C` stands “inactive”. As to `O=c1[nH]c(=O)n([C@H]2CCCO2)cc1F`, the Potency result is “inactive”. For the compound `Fc1ccc(Br)cc1`, the Potency result is “inactive”. On the same count and under the same terms, the same measure for `CC(c1cc2ccccc2s1)N(O)C(N)=O` (stereo not drawn): 34.4 µM (active) and inactive.

`O=c1[nH]c(=O)n([C@H]2C[C@H](O)[C@@H](CO)O2)cc1Br`: the Potency was 12.4 µM (active) and inactive. On the same count and under the same terms, under `CC(=O)Nc1cccc(O)c1` stands “inactive”; under `CC(C)(C)[C@@H](O)[C@@H](Cc1ccc(Cl)cc1)n1cncn1`, 34.1 µM (active). On the same count and under the same terms, under `C/C=C1/CC2C=CC1C2` (stereo not drawn) stands “inactive and 54.5 µM (active)”; under `C#C[C@]1(O)CC[C@H]2[C@@H]3CCC4=CC(=O)CC[C@@H]4[C@H]3CC[C@@]21C`, 48.6 µM (active); under `C#CCN(C)Cc1ccccc1`, “inactive”.

Regarding `CCN(CC)CCCC(C)Nc1ccnc2cc(Cl)ccc12` (stereo not drawn), the activation was 3.19% [at 8.39 µM] (inactive) and -3.77% [at 19 µM] (inactive). As for `CCCCCCCCCCCCOCCO`, the Potency was 61.1 µM (active) and inactive.

As to `CCCCCOC(C)=O`, the Potency entry is “inactive”.

On to `O=C(CC(C(=O)OC1CCCCC1)S(=O)(=O)O)OC1CCCCC1` (stereo not drawn), for which the Potency is 26.9 µM (active).

Regarding `CCCCC(CC)COC(=O)C(C#N)=C(c1ccccc1)c1ccccc1` (stereo not drawn), the Potency was 13.7 µM (active) and 10.6 µM (active). For the compound `CC(=O)c1ccccc1`, the Potency result was “inactive”.

`O=C(OCCOCCOC(=O)c1ccccc1)c1ccccc1`: the Potency result is “inactive”. Turning to `CC(=O)Nc1ccccc1`, the Potency entry was “inactive”.

With `O=c1[nH]nnc2ccccc12`, the Potency entry is “inactive”. Take `O=C(O)[C@H](O)[C@@H](O)[C@H](O)[C@H](O)CO`: the Potency entry is “inactive”. On the same count and under the same terms, the same measure for `CCCCCCOCCO`: “inactive”; for `O=C(O)c1cc(O)c(O)c(O)c1`: “inactive”; for `CSCCC=O`: “inactive”. The same measure, in the same setting: the same measure for `CCCCCC(N)=O`: “inactive”; for `OC[C@H]1O[C@@](CO)(O[C@H]2O[C@H](CO)[C@@H](O)[C@H](O)[C@H]2O)[C@@H](O)[C@@H]1O`: “inactive and 27.3 µM (active)”. On the same count and under the same terms, the same measure for `OCCOCCOCCO`: 63.4 µM (active) and inactive; for `CCCCC(CC)COC(=O)CS` (stereo not drawn): “inactive”; for `CCCCCCCCCCCCc1ccccc1`: “inactive”. Turning to `O=C(O)c1ccc2c(c1)C(=O)OC2=O`, the Potency entry is “inactive”.

A further assay has as its target Nuclear receptor subfamily 1 group I member 2 (Rattus norvegicus) (UniProt Q9R1A7). As to the kind of experiment: Rat pregnane X receptor (rPXR) activation by small molecules, qHTS assay (AID 1346983). Also: nearly all actives have a fitted effect of over 20% in size. Also: potency is read from the fitted curve at half-maximal effect. To be noted: rPXR luciferase reporter cells, One-Glo luminescence, 24 h; max activation: stronger effect = higher value. The method, boiled down: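 Cell-based rPXR luciferase reporter assay, 2,000 cells per well, rested 5hr at 37 C before compound addition in DMSO, then 24 hr at 37 C. One-Glo reagent was added and luminescence read after 30 min at room temperature.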
For orientation: qHTS replaces the single test concentration by a dilution series.
Consider `CC[C@H](C)C(=O)O[C@H]1C[C@@H](C)C=C2C=C[C@H](C)[C@H](CC[C@@H]3C[C@@H](O)CC(=O)O3)[C@H]21`, for which the Potency is 12.6 µM (active). Same read-out and setting: under `CC(=O)OCC(=O)[C@@]12N=C(C)O[C@@H]1C[C@H]1[C@@H]3CCC4=CC(=O)C=C[C@]4(C)[C@H]3[C@@H](O)C[C@@]12C` stands 15.8 µM (active). Regarding `CC1=CCC2CC1C2(C)C` (stereo not drawn), the max activation was -0.804% (inactive). On the same count and under the same terms, under `C=CCNC(N)=S` stands -2.6% (inactive); under `O=c1[nH]c(=O)n([C@H]2CCCO2)cc1F`, -0.0643% (inactive). Consider `CC(c1cc2ccccc2s1)N(O)C(N)=O` (stereo not drawn), for which the max activation is 1.87% (inactive). Turning to `O=c1[nH]c(=O)n([C@H]2C[C@H](O)[C@@H](CO)O2)cc1Br`, the Potency was 4.47 µM (active).

`CC(=O)Nc1cccc(O)c1`: the max activation was -2.31% (inactive).

As to `C#C[C@]1(O)CC[C@H]2[C@@H]3CCC4=CC(=O)CC[C@@H]4[C@H]3CC[C@@]21C`, the max activation is -1% (inactive). With `C#CCN(C)Cc1ccccc1`, the max activation is -0.422% (inactive). Still for that read-out and setting: the same measure for `CCN(CC)CCCC(C)Nc1ccnc2cc(Cl)ccc12` (stereo not drawn): -1.5% (inactive); for `CC(=O)Nc1ccccc1`: -1.12% (inactive); for `O=C(O)[C@H](O)[C@@H](O)[C@H](O)[C@H](O)CO`: -0.835% (inactive) and -2.16% (inactive). On the same count and under the same terms, under `O=C(O)c1cc(O)c(O)c(O)c1` stands -1.49% (inactive). As for `CCCCCC(N)=O`, the max activation is -0.768% (inactive). Take `OC[C@H]1O[C@@](CO)(O[C@H]2O[C@H](CO)[C@@H](O)[C@H](O)[C@H]2O)[C@@H](O)[C@@H]1O`: the max activation is 0.408% (inactive). Consider `OCCOCCOCCO`, for which the max activation was -2.18% (inactive).

The next assay deals with Nuclear receptor subfamily 1 group I member 2 (Homo sapiens) (UniProt O75469). Kind of assay: CYP3A4 induction through human pregnane X receptor (PXR) by small molecules, qHTS assay (AID 1346984). Also: nearly all actives have a fitted effect of over 40% in size. Conditions: DPX-2 HepG2 PXR, CYP3A4-luciferin luminescence, 24 h; series mostly up to 46.1 µM. The method, boiled down:
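Induction measured in HepG2-based DPX-2 cells co-expressing human PXR and a CYP3A4 promoter-driven luciferase. After a 24-hour compound exposure, cells received CYP3A4 luciferin substrate at 3uM final for 3 hours, and light output was then recorded.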
In the case of `CC(=O)OCC(=O)[C@@]12N=C(C)O[C@@H]1C[C@H]1[C@@H]3CCC4=CC(=O)C=C[C@]4(C)[C@H]3[C@@H](O)C[C@@]12C`, the result was inactive.

In the case of `CC1=CCC2CC1C2(C)C` (stereo not drawn), the call was inactive. On the same count and under the same terms, under `C=CCNC(N)=S` stands “inactive”; under `O=c1[nH]c(=O)n([C@H]2CCCO2)cc1F`, “inactive”; under `CC(c1cc2ccccc2s1)N(O)C(N)=O` (stereo not drawn), “inactive”. On the same count and under the same terms, under `O=c1[nH]c(=O)n([C@H]2C[C@H](O)[C@@H](CO)O2)cc1Br` stands “inactive”. On the same count and under the same terms, under `CC(=O)Nc1cccc(O)c1` stands “inactive”; under `C#CCN(C)Cc1ccccc1`, “inactive”.

Turning to `CC(=O)Nc1ccccc1`, the result was inactive.

As for `O=C(O)[C@H](O)[C@@H](O)[C@H](O)[C@H](O)CO`, the call was inactive. Still for that read-out and setting: the same measure for `O=C(O)c1cc(O)c(O)c(O)c1`: “inactive”.

Regarding `CCCCCC(N)=O`, the call was inactive. The same measure, in the same setting: the same measure for `OC[C@H]1O[C@@](CO)(O[C@H]2O[C@H](CO)[C@@H](O)[C@H](O)[C@H]2O)[C@@H](O)[C@@H]1O`: “inactive”. The same measure, in the same setting: under `OCCOCCOCCO` stands “inactive”.

Source of the values: PubChem BioAssay (Tox21).
